Values joined by “and” are separate entries in the source; they are usually repeats but may differ in a detail not shown here. Equal entries are not always repeated. Results filed as inconclusive are left out. Entries that show only a call come without a potency. Active and inactive are the calls of the source. The call rests on the fitted dose curve; in most records, active means well fitted curve in the direction sought with a large enough effect; inconclusive means small, poorly fitted or top-dose-only effect, or another doubt; inactive means no such curve, though single readings can be large; an effect the other way counts as inactive or inconclusive.
Columns and labels:
[1] = test system: Zika virus NS2B-NS3 protease; assay: Primary screen GU AMC qHTS for Zika virus inhibitors (AID 1347154); further: nearly all actives have a fitted effect of over 70% in size; further: potency means the concentration at half of the fitted maximal effect
Outline: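 Unlinked Zika NS2B hydrophilic domain–NS3 protease complex at 25 nM in 10 mM Tris-HCl pH 8.0, 0.01% Tween 20, with an AMC peptide substrate. Fluorescence change (340/450 nm) over 15 min at room temperature, normalized to controls, fitted to 4-parameter Hill.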

[2] = test system: Zika virus NS2B-NS3 protease (unlinked complex); assay: Confirmatory screen GU AMC qHTS for Zika virus inhibitors (AID 1347153); conditions: Recombinant NS2B-NS3 protease, AMC substrate fluorescence;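 further: enzyme at 25 nM with substrate at 10 µM below its Km of 18.3 µM; potency means the concentration at half of the fitted maximal effect; nearly all actives have a fitted effect of over 70% in size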
Outline: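 Fluorescence change (ex 340/em 450 nm) over 15 min, ~20% substrate conversion, normalized to no-inhibitor and no-enzyme controls, then Hill-fitted. Unlinked protease at 25 nM; AMC peptide 10 µM.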

[3] = test system: Zika virus NS2B-NS3 protease (unlinked complex); assay: Primary screen GU Rhodamine qHTS for Zika virus inhibitors: Unlinked NS2B-NS3 protease assay (AID 1347159); further: nearly all actives have a fitted effect of over 60% in size; further: potency means the concentration at half of the fitted maximal effect
Outline: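 A qHTS format was used, with compound concentrations ranging up to 114 microM. Each compound was preincubated with 25 nM NS2B-NS3 protease, and the substrate was then added at 1.5 microM. Curves were fitted with a 4-parameter Hill model.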

[4] = test system: Zika virus NS2B-NS3 protease (linked construct); assay: Primary screen NINDS Rhodamine qHTS for Zika virus inhibitors (AID 1347160); further: nearly all actives have a fitted effect of over 55% in size; further: potency means the concentration at half of the fitted maximal effect
Outline: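 Kinetic fluorescence (Ex 480 nm, Em 540 nm) over 15 min with 1.5 microM Rhodamine110 peptide and 25 nM linked protease.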

[5] = Vero cells viability qHTS for Zika virus inhibitors (AID 1347167)
Outline: (§1)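 Cells seeded at 2.5 x 10^5 cells/mL in DMEM with 4% FBS and attached overnight at 37 degrees C, then exposed to compound for 24 to 48 hours. Viability read as ATP content by CellTiter Glo luminescence.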

[6] = Confirmatory screen NINDS Rhodamine qHTS for Zika virus inhibitors (AID 1347161); further: nearly all actives have a fitted effect of over 60% in size; further: potency means the concentration at half of the fitted maximal effect
Outline: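 Enzyme (25 nM, linked NS2B-NS3) was preincubated 15 min with compound in 10 mM Tris-HCl pH 8.0, 0.01% Tween 20. Rhodamine110 substrate (1.5 microM) was then added and fluorescence read at start and after 15 min.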

[7] = HepG2 cells viability qHTS for Zika virus inhibitors (AID 1347168)
Outline: as §1

[8] = Confirmatory screen GU Rhodamine qHTS for Zika virus inhibitors qHTS (AID 1347157); further: potency means the concentration at half of the fitted maximal effect; nearly all actives have a fitted effect of over 70% in size
Outline: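 Noncovalent NS2B hydrophilic domain/NS3 protease complex (25 nM final) in 10 mM Tris-HCl pH 8.0, 0.01% Tween 20, preincubated 15 min with compounds (up to 114 microM), then 1.5 microM Rhodamine110 substrate. Fluorescence change over 15 min fitted to 4-parameter Hill.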

[9] = test system: Zika virus NS2B-NS3 protease (linked); assay: 384 well plate NINDS AMC confirmatory qHTS for Zika virus inhibitors (AID 1347163); conditions: Recombinant NS2B-NS3 protease, Ac-VKTGKR-AMC fluorescence; further: potency means the concentration at half of the fitted maximal effect; nearly all actives have a fitted effect of over 50% in size
Outline: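 Linked NS2B-NS3 protease (final 5 nM, 30 nM or 60 nM) was preincubated with compounds (final up to 1 mM) for ~15 minutes. Ac-VKTGKR-AMC substrate (final 30 microM) then reacted for 25 minutes at room temperature in the dark. Fluorescence (ex 355/em 460 nm) was normalized to no-enzyme and no-inhibitor controls.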

[10] = test system: Zika virus NS2B-NS3 protease (linked construct); assay: 384 well plate NINDS Rhodamine confirmatory qHTS for Zika virus inhibitors (AID 1347164);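 further: fluorescence from protease cleavage of Ac-LKRR-rhodamine 110 substrate; top concentration of the series differs between compounds; nearly all actives have a fitted effect of over 65% in size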
Outline: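 Fluorescence at 485/538 nm was measured 25 minutes after adding 10 microM Ac-LKRR-Rd substrate, in the dark at room temperature. The protease (5, 30 or 60 nM final) had been preincubated ~15 minutes with compound; aprotinin as control.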

[11] = Tertiary RLuc qRT-PCR qHTS assay for Zika virus inhibitors (AID 1347169); further: potency means the concentration at half of the fitted maximal effect; nearly all actives have a fitted effect of over 55% in size
Outline: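 Orthogonal cell-based readout: luminescence measured 1-1.5 hrs after adding live-cell Renilla substrate to Vero cells that had been infected with ZIKV-RLuc (MOI 1-2) post-compound, incubated 48-72 hrs at 37 degrees C.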

COC(=O)N[C@H](C(=O)N1CCC[C@@H]1c1ncc(-c2ccc(-c3ccc(-c4cnc([C@@H]5CCCN5C(=O)[C@@H](NC(=O)OC)C(C)C)[nH]4)cc3)cc2)[nH]1)C(C)C
Potency [1]: 30.4 µM (active)

CCc1ccc(OCc2ccccc2C(=O)Nc2ccc3nc(C)cc(N)c3c2)cc1
Potency [1]: inactive

CCOC1OC(=O)C[C@H]1NC(=O)[C@@H]1CCCN1C(=O)[C@@H](NC(=O)c1ccc(N)c(Cl)c1)C(C)(C)C (stereo partly specified)
Potency [1]: inactive

NS(=O)(=O)c1cccc2c1C(=O)c1cccc(O)c1C2=O
Potency [1]: inactive

CCC(CC)[C@H](NC(C)=O)[C@@H]1[C@H](O)[C@@H](C(=O)O)C[C@@H]1N=C(N)N
Potency [1]: inactive

COc1ccc(-c2coc3cc(O)cc(O)c3c2=O)cc1
Potency [1]: inactive

COc1cccc2c1CCCC2CCCN1CCN(C2CCCCC2)CC1 (stereo unspecified)
Potency [1]: inactive

COCCCCC(=NOCCN)c1ccc(C(F)(F)F)cc1
Potency [1]: inactive

CC(=Cc1ccccc1)C=C1SC(=S)N(CC(=O)O)C1=O
Potency [1]: inactive

CC=CC[C@@H](C)C(=O)[C@H]1C(=O)N[C@@H](C(C)C)C(=O)N(C)CC(=O)N(C)[C@@H](CC(C)C)C(=O)N[C@@H](C(C)C)C(=O)N(C)[C@@H](CC(C)C)C(=O)N[C@@H](C)C(=O)N[C@H](C)C(=O)N(C)[C@@H](CC(C)C)C(=O)N(C)[C@@H](CC(C)C)C(=O)N(C)[C@@H](C(C)C)C(=O)N1C
Potency [1]: inactive

Clc1cc(Cl)cc(CNc2ncncc2-c2ccc3c(c2)OCO3)c1
Potency [1]: inactive

COc1ccc2cc(-c3nc(-c4ccc(S(C)=O)cc4)[nH]c3-c3ccncc3)ccc2c1 (stereo unspecified)
Potency [2]: 17.1 µM (active)
Potency [1]: 17.1 µM (active)
Potency [3]: inactive
Potency [4]: inactive
Potency [5]: inactive

CC=CCC=CCCC(=O)[C@H]1O[C@@H]1C(N)=O
Potency [1]: inactive

Cc1ccn(-c2ccc(-c3ncco3)cc2)c(=O)c1-c1ccc2nc(N)ncc2c1
Potency [2]: 30.4 µM (active)
Potency [1]: 21.5 µM (active)
Potency [4]: inactive
Potency [6]: 49.3 µM (active)
Potency [5]: inactive
outcome [7]: inactive

O=C(NCc1ccncc1)C12C[C@H]3C[C@@H](C1)CC(c1ccc(Cl)cc1)(C3)C2
Potency [1]: inactive

CO[C@H]1C(=O)[C@]2(C)[C@@H](OC)C[C@H]3OC[C@@]3(OC(C)=O)[C@H]2[C@H](OC(=O)c2ccccc2)[C@]2(O)C[C@H](OC(=O)[C@H](O)[C@@H](NC(=O)OC(C)(C)C)c3ccccc3)C(C)=C1C2(C)C
Potency [1]: inactive

CC1(C)CCC(CN2CCN(c3ccc(C(=O)NS(=O)(=O)c4ccc(NCC5CCOCC5)c([N+](=O)[O-])c4)c(Oc4cnc5[nH]ccc5c4)c3)CC2)=C(c2ccc(Cl)cc2)C1
Potency [2]: 8.57 µM (active)
Potency [8]: 1.21 µM (active)
Potency [3]: 2.24 µM (active)
Potency [4]: 3.98 µM (active)
Potency [6]: 1.24 µM (active) and 857 nM (active)
Potency [9]: 31.6 µM (active)
Potency [10]: inactive
outcome [7]: inactive
Potency [11]: 5.72 µM (active)

CCCCCNC(=O)N1CCC(CN(Cc2ccc(Cl)cc2)Cc2ccc([N+](=O)[O-])s2)C1 (stereo unspecified)
Potency [1]: inactive

OC[C@@H](O)[C@H](O)[C@H](O)[C@@H](O)CO
Potency [1]: inactive

CC/C(=C(\c1ccccc1)c1ccc(OCCN(C)C)cc1)c1ccccc1
Potency [1]: inactive

CC(=NNC(=S)N1CCC1)c1ccccn1
Potency [1]: inactive

CC=CC(=O)N(CC)c1ccccc1C
Potency [1]: inactive

CO[C@H]1C[C@@H]2CC[C@@H](C)[C@@](O)(O2)C(=O)C(=O)N2CCCC[C@@H]2C(=O)O[C@H]([C@H](C)C[C@@H]2CC[C@H](OP(C)(C)=O)[C@H](OC)C2)CC(=O)[C@H](C)C=C(C)[C@@H](O)[C@@H](OC)C(=O)[C@H](C)C[C@H](C)C=CC=CC=C1C
Potency [1]: inactive

O=c1c(-c2ccc(O)cc2)coc2cc(O[C@@H]3O[C@H](CO)[C@H](O)[C@H](O)[C@H]3O)ccc12
Potency [1]: inactive

CS(=O)c1ccc(-c2nc(-c3ccc(F)cc3)c(-c3ccncc3)[nH]2)cc1 (stereo unspecified)
Potency [2]: 21.5 µM (active)
Potency [1]: 26.7 µM (active) and 17.5 µM (active)
Potency [3]: inactive
Potency [4]: inactive
Potency [6]: inactive
Potency [5]: inactive
outcome [7]: inactive

C[C@H](NC(=O)c1sccc1OCc1ccc(Cl)cc1)c1ccccc1
Potency [1]: inactive

CC[C@@H]1C=C(C)C[C@H](C)C[C@H](OC)[C@H]2O[C@@](O)(C(=O)C(=O)N3CCCC[C@@H]3C(=O)O[C@H](C(C)=C[C@@H]3CC[C@H](Cl)[C@H](OC)C3)[C@H](C)[C@@H](O)CC1=O)[C@H](C)C[C@H]2OC
Potency [1]: inactive

COc1cc(O)c2c(c1)C(=O)c1cc(C)cc(O)c1C2=O
Potency [1]: inactive

— PubChem BioAssay (NCATS)
